The source of these data is PubChem BioAssay (NCI).

The panel holds about 83,000 compounds, 20% with a hit somewhere; the sample as a whole holds those more often.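 Step 1: grow cells in 96-well plates. Step 2: add test compound at a single concentration. Step 3: incubate 48 h. Step 4: record percent growth.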 Values without a mark were called inactive. The source made the active and inactive calls.

The subject of this assay is HCC-2998 colon. Description: NCI-60 one-dose screen, 48 h (100 = growth as untreated, 0 = no growth, -100 = all killed). Particulars: 10 µM unless noted. Here is the method: Growth inhibition of the HCC-2998 human tumor cell line is measured as a screen for anti-cancer activity. Cells are grown in 96 well plates and exposed to the test compound for 48 hours. Compounds are tested at a single concentration, which is 10^-5 M for most compounds. The reported endpoint is percent growth (GI% or GIPRCNT), where numbers from 0 - 100% represent growth inhibition, and numbers from -100% - 0 represent cell death. For example, a value of 40 represents 60% growth inhibition. A value of 0 means no net growth occurred over the course of the experiment. A value of -40 indicates 40% of cells at the beginning of the experiment died by the end of the experiment. A value of -100 means all cells are dead at the end of the experiment.
NCI-60 Human Tumor Cell Lines Screen was performed using the standard one-dose NCI protocol, which is described in more detail at https://dtp.cancer.gov/discovery_development/nci-60/default.htm.
Compounds with GIPRCNT values below 10 were considered active. Activity score was based on GIPRCNT using the following formula: […]
Score is 0 for GIPRCNT values of 100 or above, 50 for GIPRCNT values of 0, and 100 for GIPRCNT values of -100.
Take `C[C@]12CCc3c(ccc4cc(O)ccc34)[C@@H]1CC[C@H]2O`: the growth was 107%.
With `O=C1Nc2ccccc2/C1=C/C(=O)c1ccc(N2CCCC2)cc1`, the growth was 77.9%.
In the case of `O=C(O)c1cn(C2CC2)c2cc(N3CCN(Cc4c(O)ccc5ccccc45)CC3)c(F)cc2c1=O`, the growth was 32.1%.
On to `COc1ccc2c(c1)c(-c1noc(C(=O)c3cn(C)c4ncc(Br)cc34)n1)cn2C`, for which the growth was 92.9%.
On to `CN(C)c1ccc(N=Nc2ccc3ccccc3c2)cc1`, for which the growth was 99.8%.
Turning to `C=C(C)[C@@H]1CC[C@]2(C(=O)OC)CC[C@]3(C)[C@H](CC[C@@H]4[C@@]5(C)CC/C(=N\OCCC(=NCCC#N)NOCCC#N)C(C)(C)[C@@H]5CC[C@]43C)[C@@H]12`, the growth is 26.9% [100 µM].
Take `N#CCCc1c[nH]c2ccccc12`: the growth is 113%.
In the case of `c1cc2ccc1CNCCN1CCNCc3ccc(cc3)Oc3ccc(cc3)CNCCN(CCNCc3ccc(cc3)O2)CCNCc2ccc(cc2)Oc2ccc(cc2)CNCC1`, the growth is -87.8% (active).
`COC(=O)c1cc2c(=O)[nH]cc3c2c(n1)CCC3`: the growth was 88.4%.
Take `CC(C)(C)OC(=O)N1C=C/C(=C\Cn2cc(-c3ccccc3)nn2)CC1`: the growth is 88.4%.
In the case of `O=C(CCN1CCCCC1)c1ccc2ccccc2c1`, the growth was 109%.
As for `C[C@H]1[C@H](C)CC[C@]2(COC(=O)CCC(=O)O)CC[C@]3(C)C(=CC[C@@H]4[C@@]5(C)CCCNC(C)(C)[C@@H]5CC[C@]43C)[C@H]12`, the growth is 71.9% [100 µM].
Regarding `Cc1ccc2c(n1)C(=O)C(Cl)=C(Nc1ccc(N3CCN(C)CC3)cc1)C2=O`, the growth was 95.3%.
`C[n+]1cccc(NC(=O)c2ccc3ccc4ccc(C(=O)Nc5ccc[n+](C)c5)nc4c3n2)c1`: the growth is 42%.
Take `C#C[C@]1(O)CC[C@H]2[C@@H]3CC=C4c5nc(Nc6ncccn6)sc5CC[C@]4(C)[C@H]3CC[C@@]21C`: the growth is 88.3%.
Under `CC(C)C1=NOC(=O)C1=Cc1cn(-c2cccnc2)nc1-c1ccccc1` stands 111%.
Under `C=C(C)[C@@H]1CC[C@]2(C)[C@H](CC[C@@H]3[C@@H]([C@@](C)(O)CCC=C(C)C)CC[C@]32C)[C@@]1(C)CCC(=O)O` stands -37.4% [100 µM] (active); under `CCN(CC)CCCOc1ccc2c(c1)O/C(=C\c1cccc(OC)c1)C2=O`, 86.7%; under `CC[C@@H]1NC(=O)[C@@H]2CCCCN2C(=O)[C@@H]2CCCN2C(=O)[C@@H](NC(=O)[C@H](Cc2cc(F)cc(F)c2)NC(=O)Nc2ccc(C3CC3)cc2F)[C@H](C)OC(=O)[C@@H]2C[C@@H](C)CN2C1=O`, -14.1% (active).
Under `Cc1ccc(-n2nc3n(/c2=N\C(=O)NS(=O)(=O)c2ccc(C)cc2)CCN3C2=NCCN2)cc1` stands 97.3%.
`O=C(Nc1cc(-c2cccnc2)nc(NCCCN2CCOCC2)n1)c1cc(Br)cc(C(F)(F)F)c1`: the growth was 37.8%.
As for `Cn1cc(-c2noc(C(=O)c3cn(C)c4ncc(Br)cc34)n2)c2ccccc21`, the growth was 108%.
For `CC(C)=CC/C=C(/C)[C@H]1CC[C@]2(C)[C@@H]1CC[C@@H]1[C@@]3(C)CCCNC(C)(C)[C@@H]3CC[C@]12C`, the growth was -50.5% [100 µM] (active).
For the compound `Oc1cc(Nc2ccnc3cc(Cl)ccc23)c2ncccc2c1`, the growth is 112%.
For the compound `O=C(O)CSCc1nnc2n(Cc3ccccc3)c(=O)c3c4c(sc3n12)CCCC4`, the growth was 98.1%.
Take `CCN(CC)c1ccc2cc(NC(=O)OCCNC(=O)CCNC(=O)[C@H](CC(C)C)NC(=O)C(C)(C)NC(=O)C(C)(C)NC(=O)[C@H](CC(C)C)NC(=O)CCNC(=O)C(C)(C)NC(=O)[C@H](CC(C)C)NC(=O)CCNC(=O)[C@@](C)(CC)NC(=O)[C@H](C)NC(=O)CCNC(=O)C(C)(C)NC(=O)[C@H](C)NC(=O)[C@@H]3CCCN3C(=O)[C@@](C)(CC)NC(=O)[C@H](Cc3ccccc3)NC(=O)C3CCCN3C(=O)C(C)(C)NC(=O)C3CCCN3C(=O)C(C)(C)NC(C)=O)c(=O)oc2c1` (stereo not given in full): the growth was -94.2% (active).
To `CCN=C1C=CC(=C(c2ccc(N(CC)CC)cc2)c2ccc(N(CC)CC)cc2)c2ccccc21` belongs -81% (active); to `CCN1CCN(CC(=O)Nc2nc3ccc(NCc4ccc(Cl)cc4)cc3s2)CC1`, 82.1%.
In the case of `C#CCOc1ccc(C2=NN(CC3CC3)C3N=C(Cl)c4ncn(CC5CC5)c4N23)cc1OCC#C` (stereo not given), the growth is 119%.
Under `COc1ccc(C2NC(=O)C(C#N)c3c2sc2c(F)cccc32)cc1` (stereo not given) stands 91.5%; under `C=CCCC1(C)NC(=O)NC1=O` (stereo not given), 104%.
As for `CCOC(=O)CCC[P+](c1ccccc1)(c1ccccc1)c1ccccc1`, the growth is 56.3%.
`COc1ccc2c(c1)C(C)Cc1c(Cl)ncnc1N2C` (stereo not given): the growth is 22.3%.
Turning to `CN(C)CCOc1ccc(/C(=C(/CCCl)c2ccccc2)c2ccccc2)cc1`, the growth is -41.2% (active).
`CC(C)OC(=O)Nc1cc(F)c(F)cc1F`: the growth is 101%.
On to `c1nc(N2CCOCC2)c2[nH]ccc2n1`, for which the growth is 110%.
As to `CCCCC1COc2cccc3c2N1C=C/C3=C\C(=O)n1ccc2ccccc21` (stereo not given), the growth is 101%.
Under `C=C(C)[C@@H]1CC[C@]2(COCCCN)CC[C@]3(C)[C@H](CC[C@@H]4[C@@](C)(CCCNCCCN)[C@H](C(=C)C)CC[C@]43C)[C@@H]12` stands -55% [100 µM] (active).
Under `CC1(C)CC[C@]2(C(N)=O)CC[C@]3(C)C(=CC[C@@H]4[C@@]5(C)C/C(=C/c6cccnc6)C(=O)C(C)(C)[C@@H]5CC[C@]43C)[C@@H]2C1` stands -73.4% [100 µM] (active).
In the case of `O=C(NNc1ccc(-c2ccccc2)nn1)c1ccccc1`, the growth was 106%.
